# Assay outcomes (PubChem)
# G9a inh = qHTS Assay for Inhibitors of Histone Lysine Methyltransferase G9a; Histone-lysine N-methyltransferase EHMT2 (Homo sapiens), Q96KQ7; G9a H3K9 monomethylation, AlphaScreen, 2 h; Potency, µM (series often up to 102 µM), without a hit: at the top dose activity, negative = inhibition, usual class: inhibitors; actives 8.8% (n = 350,000); further: on the % scale 0 is the no-effect control and ±100 the full control effect; nearly all actives have a fitted effect of over 75% in size
# Target sequence (Q96KQ7 913-1193 limits assumed): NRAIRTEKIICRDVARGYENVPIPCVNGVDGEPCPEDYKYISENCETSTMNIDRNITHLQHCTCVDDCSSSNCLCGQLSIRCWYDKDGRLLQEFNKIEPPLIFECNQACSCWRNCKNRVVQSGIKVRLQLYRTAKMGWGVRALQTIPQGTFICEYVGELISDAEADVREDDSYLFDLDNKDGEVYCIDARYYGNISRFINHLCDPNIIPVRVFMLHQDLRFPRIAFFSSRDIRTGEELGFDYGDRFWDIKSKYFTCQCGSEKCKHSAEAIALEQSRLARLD
#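 AlphaScreen read-out: biotin-H3K9 peptide (500 nM) methylation by 20 nM enzyme with 20 uM SAM, 2 h at room temperature after 15 min compound preincubation; anti-monomethyl H3K9 antibody plus donor/acceptor beads, 10 min dark.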
# GLS inhibitor = qHTS for Inhibitors of Glutaminase (GLS); GLS enzymatic activity, qHTS titration; AID 624170, 2012; actives 0.21% (n = 410,000); Potency, µM (doses to about 45.5 µM), inactives show top-dose activity change, negative = inhibition, most hits filed as inhibitors; Glutaminase kidney isoform, mitochondrial (Homo sapiens), O94925; further: on the % scale 0 is the no-effect control and ±100 the full control effect
#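 Glutamate formation by hKGA was monitored fluorometrically using coupled glutamate oxidase, HRP and Amplex Red. Substrate was added as 1 mM L-glutamine solution; incubation was 30 min at RT after an initial read.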
# JMJD2A Tudor = qHTS Assay for Inhibitors of JMJD2A-Tudor Domain; AlphaScreen JMJD2A-Tudor / H3K4me3 peptide binding; Lysine-specific demethylase 4A (Homo sapiens), O75164; Potency, µM (doses to about 114 µM), without a hit: at the top dose activity change, negative = inhibition, most hits filed as inhibitors; actives 4.4% (n = 390,000); further: on the % scale 0 is the no-effect control and ±100 the full control effect; nearly all actives have a fitted effect of over 50% in size
# BAZ2B inh = qHTS Assay for Inhibitors of BAZ2B | actives 4.4% (n = 360,000) | AlphaScreen BAZ2B-H3K14Ac peptide displacement | Bromodomain adjacent to zinc finger domain protein 2B (Homo sapiens), Q9UIF8 | Potency, µM (doses to about 114 µM), for inactives: at the top dose activity change, negative = inhibition, most hits filed as inhibitors; further: on the % scale 0 is the no-effect control and ±100 the full control effect; nearly all actives have a fitted effect of over 60% in size
#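 Compounds, titrated to a top concentration of 110 uM, were incubated 30 min at room temperature with preformed BAZ2B/acetyl-K14 H3 peptide complex (50 nM each). Proximity signal was measured by AlphaScreen after 20 min with beads.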
# HP1b chromo inh = HTS for Inhibitors of HP1-beta Chromodomain Interactions with Methylated Histone Tails. Chromobox protein homolog 1 (Homo sapiens), P83916. AlphaScreen HP1-beta / biotin-H3K9me3 peptide binding. Potency, µM (doses to about 114 µM), inactives show top-dose activity change, negative = inhibition, usual class: inhibitors. actives 0.56% (n = 390,000). AID 540317, 2011; further: nearly all actives have a fitted effect of over 70% in size
# Target sequence (P83916 whole entry, looked up): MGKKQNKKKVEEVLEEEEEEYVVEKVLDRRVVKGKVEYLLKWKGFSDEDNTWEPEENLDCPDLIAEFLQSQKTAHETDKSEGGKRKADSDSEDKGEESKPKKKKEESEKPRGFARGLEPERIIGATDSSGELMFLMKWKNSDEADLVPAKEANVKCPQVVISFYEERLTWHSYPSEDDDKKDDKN
#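 Compound inhibition of the preformed complex between 50 nM HP1-beta and 50 nM biotinylated H3K9me3 peptide was read by AlphaScreen. Buffer was PBS pH 7.4 with 0.01% Tween-20. Incubations ran 30 min at room temperature, with 10 ug/mL donor/acceptor beads.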
# An asterisk follows results filed as active; ? = inconclusive; / = no result given; ! = not active in a repeat; [ ] = dose if it differs, or a comment. A selection: hits, their analogues and other compounds. The true share with any hit is near 10%. The call rests on the fitted dose curve; in most records, active means well fitted curve in the direction sought with a large enough effect; inconclusive means small, poorly fitted or top-dose-only effect, or another doubt; inactive means no such curve, though single readings can be large; an effect the other way counts as inactive or inconclusive. Potency means the concentration at half of the fitted maximal effect.
SMILES,G9a inh,GLS inhibitor,JMJD2A Tudor,BAZ2B inh,HP1b chromo inh
COc1cc(/C=C2\C(=N)N3N=C(S(C)(=O)=O)SC3=NC2=O)ccc1OC(=O)c1cccs1,-25%,19%,-4%,56µM*,31%
N#Cc1c2n(c3c(=S)nc[nH]c13)CCCCC2,/,3%,35µM*,-32%,-12%
NCCC1CCCC(CCN)N1 (stereo not given),8.9µM*!,-3%,-7%,3%,23%
O=C(N/N=C/c1cc([N+](=O)[O-])ccc1Cl)c1cc(-c2ccccc2)nc2ccccc12,10%[12.7 µM],-9%,0%,-1%,50%
CC(C)n1c(=O)[nH][nH]c1=S,0.89µM*,?,8.9µM*,50µM*,13µM*
O=C(Cc1c(C(=O)O)[nH]c2ccccc12)Nc1ccc2c(c1)OCO2,-5%[2.33 µM],34%,-20%,?,0%
COc1ccc(OCC(=O)N2CCc3c([nH]c4ccccc34)C2c2ccccn2)cc1 (stereo not given),?,3%,56µM*,?,-13%
CN(CC(O)COCc1ccc2c(c1)OCO2)C1CCCCC1 (stereo not given),-17%[59 µM],-1%,-9%,3%,31%
COc1ccc(-n2c(C)cc(C(=O)CSc3nnc(-c4ccoc4C)n3C)c2C)cc1,50µM*,3%,?,?,?
COc1ccc(C(=O)Nc2ccc(NC(=O)Cc3ccccc3)cn2)cc1,11µM*,?,-10%,14%,32%
COc1ccc(-c2n[nH]c(=S)n2-c2cc(OC)ccc2OC)cc1,2.8µM*,-18%,10µM*,-16%,-11%
Cc1cccc(C)c1Nc1nnc(SCC(=O)c2ccc3c(c2)NC(=O)CO3)s1,11µM*,10%,-17%,-5%,22%
COc1ccccc1N1CCN(Cc2cc(Br)c(O)c3ncccc23)CC1,8.9µM*,5%,40µM*,13µM*,18%
CSc1ccc(N/N=C(/C#N)S(=O)(=O)C(C)(C)C)cc1,50µM*,13%,-26%[11.4 µM],?,?
COc1ccc(C(=O)NC2CCSc3ccccc32)cc1 (stereo not given),20%,10%,-7%,-20%,17%
COc1ccc(/C=N/Nc2ccc(C(=O)O)cc2)cc1OC,-36%,13%,-17%,-11%,38%
CC(C)Oc1cccc(C(=O)NC(=S)Nc2ccc(N3CCN(C)CC3)cc2)c1,/,29%,50µM*,40µM*,?
CCCCNC(=O)c1sc2ncccc2c1-n1cccc1,-29%[59 µM],1%,-4%,-14%,17%[57 µM]
Cc1[nH]nc(SCC(=O)N(C)c2ccccc2)c1[N+](=O)[O-],?,-3%,-14%,-8%,14%[57 µM]
CC(=O)c1ccc(S(=O)(=O)N2CCN(C(=O)c3ccc(-n4cncn4)c([N+](=O)[O-])c3)CC2)cc1,9%[12.7 µM],-4%,-24%,1%,11%
COCCn1c(C)cc(C2=NNC(=Nc3ccc(OC)cc3)SC2)c1C,7%[12.7 µM],13%,?,-39%,-31%
COc1ccccc1OCC(=O)/C=C1/N(C)c2ccccc2C1(C)C,-8%,-15%,10%,14%,23%
Cc1c(O)ccc(NS(=O)(=O)c2ccccc2)c1C,-50%,0%,-2%[11.4 µM],-11%,19%
O=C1c2ccccc2C(=O)N1OS(=O)(=O)c1ccccc1,4µM*,/,/,-11%,/
Cc1ccc(C(=O)N/C(=C\c2ccc(-c3ccc(Br)cc3)o2)C(=O)NCCCN(C)C)cc1,-50%,5%,-35%,-37%,-7%
SMILES,G9a inh,GLS inhibitor,JMJD2A Tudor,BAZ2B inh,HP1b chromo inh
CC(C)C(CC(=O)NCc1ccco1)c1ccco1 (stereo not given),40µM*,?,-28%,?,10%
FC(F)(F)c1ccc(Cl)c(-n2c(-c3cc(-c4ccco4)[nH]n3)n[nH]c2=S)c1,16µM*,9%,-30%,-38%,11%
Cc1cc2ccccc2n1CCNC(=O)c1cccs1,35µM*,-2%,?,?,?
Cc1[nH]c2ccccc2c1CCN(Cc1cccnc1)C(=S)Nc1ccc(F)cc1,?,1%,?,/,-8%
CCCC(=O)Nc1ccc2c(c1)C(=O)N(CCC(=O)O)C2=O,17%[59 µM],-2%,-6%,12%,39%
CN1CCS/C1=C\C=C1/SC(=S)N(CC(=O)O)C1=O,40µM*,31%,-29%,?,18%
CCN1C(=O)/C(=C/C=C2/SCCN2C)SC1=S,8.9µM*,1%,9%[11.4 µM],-19%[57.1 µM],-11%
CC(C)(C)NC(=O)NC(=O)COC(=O)c1ccco1,-16%[59 µM],3%,-6%,-4%,22%
C/C(CC(C)C)=N\NS(=O)(=O)c1ccc(C)c([N+](=O)[O-])c1,32µM*,3%,?,12%,-12%
COc1ccc(CN2C(=O)/C(=C/c3ccc(-c4ccc(Cl)c(C(=O)O)c4)o3)SC2=S)cc1,32µM*,/,/,?,/
CO[C@H]1C=CO[C@@]2(C)Oc3c(C)c(O)c4c(O)c(c(C=NN5CCN(C)CC5)c(O)c4c3C2=O)NC(=O)C(C)=CC=C[C@H](C)[C@H](O)[C@@H](C)[C@@H](O)[C@@H](C)[C@H](OC(C)=O)[C@@H]1C,?,2%,?,45µM*,-22%
CC(=O)Nc1ccc(S(=O)(=O)N/N=C/c2ccc(C)o2)cc1,45µM*,-11%,-24%,?,1%
Cc1ccc2nc(SCC(=O)NNC(=O)c3ccccc3)[nH]c2c1,25µM*,7%,-20%,8%,34%
Cc1ccc(C)c(-n2c(-c3csc(C)c3C)n[nH]c2=S)c1,?,-15%,25µM*,-30%,15%
CNc1cncc(-c2ccc(CN(C)C)cc2)n1,/,-1%,/,/,/
CCOC(=O)CN1C(=O)S/C(=C/c2cccc([N+](=O)[O-])c2O)C1=O,35µM*,7%,-11%[11.4 µM],?,?
Cn1ccc2cc(S(=O)(=O)N3CCCN(C(=O)Nc4ccc(Br)cc4)CC3)ccc21,3%[59 µM],7%,-19%,-21%,13%[57 µM]
COC(=O)c1cccc(/C=N/NC(N)=S)c1O,-1%,21%,?,4.5µM*,34%
COc1ccc(N2CCN(c3ncnc4sc(C(=O)NCC5CCCO5)c(C)c34)CC2)cc1 (stereo not given),40µM*,3%,?,-22%,-19%
O=C1/C(=C/c2cccc(O)c2)SC(=S)N1CC1CCCO1 (stereo not given),-5%[12.7 µM],2%,-27%,-5%,21%[57 µM]
O=C(O)CCCn1c(O)c(C=C2N=c3ccccc3=N2)sc1=S,-107%[59 µM],2%,-34%,?,23%
O=C(O)C(c1ccccc1)N1C(=O)/C(=C\c2ccc(O)c(O)c2)SC1=S (stereo not given),7.9µM*,?,20µM*,8.9µM*,25µM*
